From PubChem BioAssay (NCI)
This is part of a sample that, as a whole, favours compounds with a hit. Of some 79,000 tested, about 15% had one in any assay. Activity calls are given as the source filed them. Rule as the data show it: active = growth inhibition above about 70%; inactive = the rest.

Columns and labels:
[1] = NCI Yeast Anticancer Drug Screen. Data for the rad52 strain (AID 147);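 also: 0% = growth of vehicle-treated control cultures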; details: S. cerevisiae rad52 mutant growth inhibition, active compounds read high
Summary of the method: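 Yeast strain carrying a DNA damage repair alteration was exposed to test compounds. Growth inhibition was measured relative to vehicle-treated controls.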

[2] = NCI Yeast Anticancer Drug Screen. Data for the wt1 strain (AID 149);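 also: 0% = growth of vehicle-treated wt1 cultures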; details: S. cerevisiae wt1 strain (SPY 50644) growth inhibition, active compounds read high
Summary of the method: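 The wt1 strain was treated with compounds, and growth was compared with vehicle-treated cultures to give inhibition.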

[3] = NCI Yeast Anticancer Drug Screen. Data for the rad50 strain (AID 155);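 also: 0% = growth of vehicle-only cultures of the same strain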; details: S. cerevisiae rad50 strain growth inhibition, active compounds read high
Summary of the method: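 Cells are treated with compound, grown, and their growth is then scored against vehicle-only cultures of the same repair-deficient yeast strain.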

[4] = NCI Yeast Anticancer Drug Screen. Data for the mec2-1 strain (AID 157); details: S. cerevisiae mec2-1 strain, active compounds read high
Summary of the method: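 mec2-1 yeast strain, carrying an alteration in DNA damage repair or cell cycle control, was exposed to compounds; growth inhibition was measured relative to vehicle-treated controls.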

[5] = NCI Yeast Anticancer Drug Screen. Data for the rad14 strain (AID 159);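 also: 0% = growth of vehicle-treated control cultures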; details: S. cerevisiae rad14 strain growth inhibition, active compounds read high
Summary of the method: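 Readout: yeast growth inhibition, referenced to vehicle-only cultures. Strain bears a defined alteration in DNA damage repair.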

[6] = NCI Yeast Anticancer Drug Screen. Data for the sgs1 mgt1 strain (AID 161);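 also: 0% = growth of cultures given vehicle only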; details: S. cerevisiae sgs1 mgt1 strain, active compounds read high
Summary of the method: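 Yeast cells carrying a defined DNA-repair defect were exposed to test compounds. Growth inhibition was measured relative to vehicle-treated controls.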

[7] = NCI Yeast Anticancer Drug Screen. Data for the CLN2oe strain (AID 163);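 also: 0% = growth of vehicle-only control cultures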; details: S. cerevisiae CLN2oe strain, active compounds read high
Summary of the method: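 Yeast cells carrying a defined cell-cycle control alteration were exposed to test compounds. Growth inhibition was scored against vehicle-treated control cultures.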

[8] = NCI Yeast Anticancer Drug Screen. Data for the cln2 rad14 strain (AID 165);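 also: 0% = growth equal to vehicle treated cultures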; details: S. cerevisiae cln2 rad14 strain, active compounds read high
Summary of the method: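 Yeast carrying cln2 and rad14 alterations (cell cycle control and DNA damage repair) were exposed to compounds. Growth inhibition was measured against vehicle-treated controls.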

[9] = NCI Yeast Anticancer Drug Screen. Data for the bub3 strain (AID 167); details: S. cerevisiae bub3 mutant strain, active compounds read high
Summary of the method: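 Part of a panel of yeast mutants defective in DNA damage repair or cell cycle regulation. Each strain is grown with compound, and inhibition is calculated relative to solvent-treated cultures.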

[10] = NCI Yeast Anticancer Drug Screen. Data for the wt2 strain (AID 169);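 also: 0% = growth of vehicle-treated yeast cultures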; details: S. cerevisiae wt2 strain growth inhibition, active compounds read high
Summary of the method: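 Yeast cells were exposed to test compounds, and growth inhibition was measured relative to vehicle-treated controls.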

[11] = NCI Yeast Anticancer Drug Screen. Data for the mlh1 strain (AID 171);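 also: 0% = growth of vehicle-treated control cultures of the same strain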; details: S. cerevisiae mlh1 strain growth inhibition, active compounds read high
Summary of the method: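 Yeast carrying a defined genetic alteration in DNA damage repair or cell cycle control were exposed to test compounds. Growth inhibition was measured relative to vehicle-treated controls.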

[12] = NCI Yeast Anticancer Drug Screen. Data for the mlh1 rad18 strain (AID 175); details: S. cerevisiae mlh1 rad18 strain growth inhibition, active compounds read high
Summary of the method: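 Growth inhibition of the yeast strain was measured after compound exposure and expressed relative to vehicle-treated controls. The strain carries defined defects in DNA damage repair.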

[13] = NCI Yeast Anticancer Drug Screen. Data for the rad18 strain (AID 177); details: S. cerevisiae rad18 mutant growth inhibition, active compounds read high
Summary of the method: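 Yeast carrying a defined DNA damage repair alteration were exposed to compounds. Growth inhibition was expressed relative to vehicle-treated controls.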

[14] = at 5.0 µM (retest, dose inferred, filed as 0.5)
[15] = at 50.0 µM (retest, dose inferred, filed as 5.0)

Measured: growth inhibition

CN(CCOc1ccc(Cl)cc1)CCOc1ccc(Cl)cc1
inactive: [1]; at 1.2 µM 8% | [1]; at 3.7 µM 18% | [1]; at 11.0 µM 50% | [2]; at 1.2 µM 7% | [2]; at 3.7 µM 7% | [2]; at 11.0 µM 10% | [2]; at 33.0 µM 39% | [3]; at 1.2 µM 11% | [3]; at 3.7 µM 17% | [3]; [14] 13% | [3]; at 11.0 µM 51% | [4]; at 1.2 µM 12% | [4]; at 3.7 µM 16% | [4]; [14] 5% | [4]; at 11.0 µM 36% | [5]; at 1.2 µM 28% | [5]; at 3.7 µM 25% | [5]; at 11.0 µM 48% | [6]; [14] 25% | [7]; at 1.2 µM 20% | [7]; at 3.7 µM 18% | [7]; at 11.0 µM 50% | [8]; [14] 11% | [9]; at 1.2 µM 16% | [9]; at 3.7 µM 23% | [9]; [14] 10% | [9]; at 11.0 µM 60% | [10]; at 1.2 µM 8% | [10]; at 3.7 µM 11% | [10]; at 11.0 µM 26% | [11]; at 1.2 µM 13% | [11]; at 3.7 µM 17% | [11]; at 11.0 µM 41% | [12]; [14] 22% | [13]; at 1.2 µM 14% | [13]; at 3.7 µM 11% | [13]; at 11.0 µM 23%
active: [1]; at 33.0 µM 90% | [1]; at 100.0 µM 99% | [2]; at 100.0 µM 99% | [3]; at 33.0 µM 97% | [3]; [15] 97% | [3]; at 50.0 µM 99.2% | [3]; at 100.0 µM 99% | [4]; at 33.0 µM 93% | [4]; [15] 99% | [4]; at 50.0 µM 99.5% | [4]; at 100.0 µM 99% | [5]; at 33.0 µM 99% | [5]; at 100.0 µM 99% | [6]; [15] 99% | [6]; at 50.0 µM 99.7% | [7]; at 33.0 µM 90% | [7]; at 100.0 µM 99% | [8]; [15] 97% | [8]; at 50.0 µM 99.5% | [9]; at 33.0 µM 97% | [9]; [15] 98% | [9]; at 50.0 µM 99.6% | [9]; at 100.0 µM 97% | [10]; at 33.0 µM 89% | [10]; at 100.0 µM 99% | [11]; at 33.0 µM 98% | [11]; at 100.0 µM 99% | [12]; [15] 99% | [12]; at 50.0 µM 99.5% | [13]; at 33.0 µM 80% | [13]; at 100.0 µM 99%
